SMILES strings stand for the structures. Where “and” joins values, the source holds several entries; their conditions need not be identical. Identical values can stand only once. Among all 200,000 compounds or so, about 720 (0.36%) were called active. About 8% were inconclusive and are not listed. The call rests on the fitted dose curve; in most records, active means well fitted activation curve with a large enough effect; inconclusive means small, poorly fitted or top-dose-only effect, or effect the other way, or another doubt; inactive means flat fitted curve, though single readings scatter. The list shows a part of the results.
Potency means the concentration at half of the fitted maximal effect.

For this assay, the target named is Lysosomal alpha-glucosidase (Homo sapiens) (UniProt P10253). The experiment in a line: qHTS Assay for Activators of Human alpha-Glucosidase as a Potential Chaperone Treatment of Pompe Disease. Further: nearly all actives have a fitted effect of over 80% in size. The note with it: purified enzyme, 4-MU-alpha-glucoside fluorescence, 20 min; series mostly up to 76.9 µM. In a few lines:
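Fluorogenic assay, 4 nM enzyme, 400 uM 4-methylumbelliferyl-[…], pH 5.0 citrate/phosphate buffer with 0.005% Tween-20, compounds up to 77 uM, 20 min at room temperature. NaOH/glycine stop, Ex 365/Em 440 nm; AC50 from Hill fits.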
For orientation: In qHTS, concentration-response curves come from the screen itself.
On to `CC(OC(=O)c1cc2c(ccc3ccccc32)oc1=O)c1nc2ccccc2s1` (stereo not given), for which the Potency is 28.2 µM (active).

On to `N#Cc1c(C(F)(F)F)cc(-c2cccs2)nc1SCc1cccnc1`, for which the Potency was 35.5 µM (active).

In the case of `Cc1cccn2c(=O)c3cc(C(=O)N4CCN(C(=O)c5ccco5)CC4)n(C)c3nc12`, the Potency was 35.5 µM (active).

Regarding `CC(=O)Nc1cc2c(ccc3ccccc32)oc1=O`, the Potency was 25.1 µM (active).

With `Cc1cc(NCCCN2CCOCC2)n2c(nc3ccccc32)c1C#N`, the Potency was 31.6 µM (active).

For the compound `Nc1cc(C(=O)O)c(Oc2ccc(Cl)cc2Cl)cc1C(=O)O`, the Potency is 35.5 µM (active).

`Cc1ccc(-n2c3nc(=O)[nH]c(=O)c-3cc3c(C)nn(-c4ccccc4)c32)c(C)c1`: the Potency was 25.1 µM (active).

In the case of `Cc1cccc(S(=O)(=O)Nc2ccc(-c3nc4ccc(C)cc4s3)cc2)c1`, the Potency was 31.6 µM (active).

With `O=C(O)C(=O)/C(=C\c1cccc(Cl)c1)c1ccc2ccccc2n1`, the Potency was 28.2 µM (active).

For the compound `N=c1oc2cc(O)ccc2cc1C(=O)Nc1ccccn1`, the Potency was 35.5 µM (active).

In the case of `FC(F)(F)Oc1ccc(-c2cn3cccnc3n2)cc1`, the Potency is 35.5 µM (active).

In the case of `COc1cc2nc(N3CCN(C(=O)C4COc5ccccc5O4)CC3)nc(N)c2cc1OC` (stereo not given), the Potency is 39.8 µM (active).

For `COc1cc2nc(N3CCN(C(=O)C4CCCO4)CC3)nc(N)c2cc1OC` (stereo not given), the Potency was 35.5 µM (active) and 39.8 µM (active).

Turning to `N=c1oc2cc(O)ccc2cc1C(=O)Nc1nc2ccccc2s1`, the Potency is 35.5 µM (active).

On to `Cc1ccc(-c2cc(C(=O)NCCCn3ccnc3)c3ccccc3n2)s1`, for which the Potency is 28.2 µM (active).

In the case of `CCOC(=O)C1=CN(CC2CCCO2)C=C(C(=O)OCC)C1c1ccccc1C(F)(F)F` (stereo not given), the Potency was 35.5 µM (active).

On to `Cc1cccn2c(=O)c3cc(C#N)c(=O)n(CC4CCCO4)c3nc12` (stereo not given), for which the Potency is 10 µM (active).

For `N#Cc1c(C(F)(F)F)cc(-c2ccccc2)[nH]c1=O`, the Potency was 35.5 µM (active).

Take `Cc1cc(=O)oc2cc(OC(=O)c3ccccc3)ccc12`: the Potency was 25.1 µM (active).

Take `CCC(C)NC(=O)CCC(=O)Nc1ccc2nc(N3CC(C)CC(C)C3)cc(C)c2c1` (stereo not given): the Potency is 31.6 µM (active).

On to `CCOC(=O)c1cc2c(ccc3ccccc32)oc1=O`, for which the Potency was 35.5 µM (active).

Consider `CCCCc1c(C)c(C#N)c2[nH]c3ccccc3n2c1=O`, for which the Potency was 22.4 µM (active).

In the case of `COC(=O)Cc1c(C)c2ccc(O)c(CN3CCCC(C)C3)c2oc1=O` (stereo not given), the Potency is 35.5 µM (active).

Consider `COCC(C)OC(=O)c1c(N)n(CC(C)C)c2nc3ccccc3nc12` (stereo not given), for which the Potency was 35.5 µM (active).

In the case of `c1ccc(Cn2c(-c3ccco3)nc3nc4ccccc4nc32)cc1`, the Potency is 35.5 µM (active).

Source of the values: PubChem BioAssay AID2242 (National Center for Advancing Translational Sciences (NCATS), 2010).
